6 compounds from ChEMBL document CHEMBL2218924, “A broad activity screen in support of a chemogenomic map for kinase signalling research and drug discovery” (Biochem J, 2013) can be followed below.

Assay [1] has as its target Insulin receptor (Homo sapiens) (UniProt P06213). Conditions: at 10 µM.
For assay [2] the target is unchanged. Conditions: at 1 µM.
Assay [3] shares this target. Particulars: at 10 µM. The source holds these as a separate data set.
Assay [4] has as its target Interleukin-1 receptor-associated kinase 1 (Homo sapiens) (UniProt P51617). Particulars: at 1 µM.
Assay [5] shares this target. Particulars: at 10 µM.
Assay [6] has as its target T1, Interleukin-1 receptor-associated kinase 4 (Homo sapiens) (UniProt Q9NWZ3).
T1 sequence (whole entry): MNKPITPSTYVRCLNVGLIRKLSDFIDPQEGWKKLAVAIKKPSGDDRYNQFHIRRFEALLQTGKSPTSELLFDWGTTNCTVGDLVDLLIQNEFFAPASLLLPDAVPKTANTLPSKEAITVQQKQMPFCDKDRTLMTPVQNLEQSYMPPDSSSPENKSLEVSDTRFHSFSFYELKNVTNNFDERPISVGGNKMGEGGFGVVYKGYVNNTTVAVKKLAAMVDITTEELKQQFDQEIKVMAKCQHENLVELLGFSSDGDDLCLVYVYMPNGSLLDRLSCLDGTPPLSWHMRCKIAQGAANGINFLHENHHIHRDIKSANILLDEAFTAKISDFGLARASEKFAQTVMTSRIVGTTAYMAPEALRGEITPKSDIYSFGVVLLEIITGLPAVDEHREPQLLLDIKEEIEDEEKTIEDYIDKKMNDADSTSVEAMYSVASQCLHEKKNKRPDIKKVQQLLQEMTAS
Particulars: at 1 µM.

The target in assay [7] is T1, Interleukin-1 receptor-associated kinase 4 (Homo sapiens). Conditions: at 10 µM.
The target of assay [8] is Insulin receptor-related protein (Homo sapiens) (UniProt P14616). Particulars: at 1 µM.
For assay [9] the target is unchanged. Conditions: at 10 µM.
The target in assay [10] is T2, Tyrosine-protein kinase ITK/TSK (Homo sapiens) (UniProt Q08881).
T2 sequence (whole entry): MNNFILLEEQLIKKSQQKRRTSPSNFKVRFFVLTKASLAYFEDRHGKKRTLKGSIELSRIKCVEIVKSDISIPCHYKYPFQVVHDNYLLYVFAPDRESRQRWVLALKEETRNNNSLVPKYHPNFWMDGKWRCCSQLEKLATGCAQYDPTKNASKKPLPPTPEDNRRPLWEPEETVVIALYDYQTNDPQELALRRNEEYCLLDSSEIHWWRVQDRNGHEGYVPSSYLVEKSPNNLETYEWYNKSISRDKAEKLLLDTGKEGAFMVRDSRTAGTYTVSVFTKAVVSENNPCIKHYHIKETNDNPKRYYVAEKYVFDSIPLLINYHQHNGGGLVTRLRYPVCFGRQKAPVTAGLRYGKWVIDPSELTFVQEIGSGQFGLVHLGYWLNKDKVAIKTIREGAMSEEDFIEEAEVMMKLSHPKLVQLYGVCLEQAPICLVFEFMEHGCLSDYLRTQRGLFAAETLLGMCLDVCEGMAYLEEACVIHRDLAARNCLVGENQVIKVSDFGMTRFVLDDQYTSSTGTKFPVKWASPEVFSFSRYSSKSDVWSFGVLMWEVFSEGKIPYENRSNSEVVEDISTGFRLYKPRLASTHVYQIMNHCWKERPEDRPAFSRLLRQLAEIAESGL
Conditions: at 1 µM.

In assay [11] the target is T2, Tyrosine-protein kinase ITK/TSK (Homo sapiens). Particulars: at 10 µM.
The target in assay [12] is Tyrosine-protein kinase JAK2 (Homo sapiens) (UniProt O60674). Conditions: at 1 µM.
Assay [13] shares this target. Particulars: at 10 µM.
The target in assay [14] is T3, Tyrosine-protein kinase JAK3 (Homo sapiens) (UniProt P52333).
T3 sequence (whole entry): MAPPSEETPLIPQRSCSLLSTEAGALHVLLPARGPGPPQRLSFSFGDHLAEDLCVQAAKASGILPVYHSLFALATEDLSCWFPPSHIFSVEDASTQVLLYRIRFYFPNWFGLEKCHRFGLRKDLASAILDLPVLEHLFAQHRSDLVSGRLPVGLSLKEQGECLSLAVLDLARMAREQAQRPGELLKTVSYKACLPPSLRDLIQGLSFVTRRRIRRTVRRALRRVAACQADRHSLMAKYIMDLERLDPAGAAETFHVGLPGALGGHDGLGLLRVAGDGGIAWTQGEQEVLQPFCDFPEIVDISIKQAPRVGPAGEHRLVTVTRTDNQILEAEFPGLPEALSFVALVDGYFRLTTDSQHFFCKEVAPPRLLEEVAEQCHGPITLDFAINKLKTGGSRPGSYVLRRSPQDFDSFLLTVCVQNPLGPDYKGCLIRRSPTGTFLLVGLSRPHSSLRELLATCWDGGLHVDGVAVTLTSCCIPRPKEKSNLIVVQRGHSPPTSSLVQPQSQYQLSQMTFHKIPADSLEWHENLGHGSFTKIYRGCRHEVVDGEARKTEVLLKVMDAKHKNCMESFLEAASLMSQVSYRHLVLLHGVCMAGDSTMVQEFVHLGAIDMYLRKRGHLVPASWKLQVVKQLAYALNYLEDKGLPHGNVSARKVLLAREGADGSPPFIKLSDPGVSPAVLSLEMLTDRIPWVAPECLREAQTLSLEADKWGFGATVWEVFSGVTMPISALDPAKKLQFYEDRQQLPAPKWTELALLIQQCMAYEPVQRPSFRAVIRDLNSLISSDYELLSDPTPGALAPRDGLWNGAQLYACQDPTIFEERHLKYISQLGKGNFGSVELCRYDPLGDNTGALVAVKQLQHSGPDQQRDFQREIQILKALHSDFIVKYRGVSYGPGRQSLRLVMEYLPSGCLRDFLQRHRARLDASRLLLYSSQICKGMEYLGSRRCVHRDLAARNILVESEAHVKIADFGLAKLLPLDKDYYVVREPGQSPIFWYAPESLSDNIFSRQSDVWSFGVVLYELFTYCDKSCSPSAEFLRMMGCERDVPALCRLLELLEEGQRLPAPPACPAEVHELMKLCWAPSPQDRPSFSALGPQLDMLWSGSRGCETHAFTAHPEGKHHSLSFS
Particulars: at 1 µM.

For assay [15], the target named is T3, Tyrosine-protein kinase JAK3 (Homo sapiens). Particulars: at 10 µM.
In assay [16] the target is Mitogen-activated protein kinase 8 (Homo sapiens) (UniProt P45983). Particulars: at 1 µM.
Assay [17] shares this target. Conditions: at 10 µM.
Assay [18] addresses Mitogen-activated protein kinase 9 (Homo sapiens) (UniProt P45984). Conditions: at 1 µM.
For assay [19] the target is unchanged. Particulars: at 10 µM.
Assay [20] concerns the target Mitogen-activated protein kinase 10 (Homo sapiens) (UniProt P53779). Particulars: at 1 µM.

Mitogen-activated protein kinase 9 (Homo sapiens), sequence (P45984 whole entry, looked up): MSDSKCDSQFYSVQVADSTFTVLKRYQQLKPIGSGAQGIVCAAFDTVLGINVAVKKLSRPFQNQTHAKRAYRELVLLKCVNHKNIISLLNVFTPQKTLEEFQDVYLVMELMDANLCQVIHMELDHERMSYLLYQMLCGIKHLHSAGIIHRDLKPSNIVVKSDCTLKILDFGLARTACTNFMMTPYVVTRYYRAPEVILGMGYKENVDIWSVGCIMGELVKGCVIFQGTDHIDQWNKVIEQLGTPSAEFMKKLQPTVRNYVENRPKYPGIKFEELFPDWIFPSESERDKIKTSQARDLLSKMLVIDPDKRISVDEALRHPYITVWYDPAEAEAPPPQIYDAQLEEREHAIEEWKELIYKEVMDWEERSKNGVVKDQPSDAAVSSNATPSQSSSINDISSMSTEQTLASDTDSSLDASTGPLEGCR
Mitogen-activated protein kinase 8 (Homo sapiens), sequence (P45983 whole entry): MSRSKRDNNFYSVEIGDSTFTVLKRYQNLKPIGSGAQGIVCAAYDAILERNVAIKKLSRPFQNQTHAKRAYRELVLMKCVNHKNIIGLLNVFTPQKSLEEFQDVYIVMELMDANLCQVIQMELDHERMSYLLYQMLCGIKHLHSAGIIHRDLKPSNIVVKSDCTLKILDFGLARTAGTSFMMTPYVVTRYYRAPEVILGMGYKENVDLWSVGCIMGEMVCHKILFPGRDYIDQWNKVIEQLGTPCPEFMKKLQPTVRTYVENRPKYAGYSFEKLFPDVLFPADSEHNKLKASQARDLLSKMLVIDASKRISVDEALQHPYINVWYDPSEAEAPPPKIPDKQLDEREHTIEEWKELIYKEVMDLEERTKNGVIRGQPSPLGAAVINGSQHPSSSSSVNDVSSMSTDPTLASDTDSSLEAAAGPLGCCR
Tyrosine-protein kinase JAK2 (Homo sapiens), sequence (O60674 whole entry): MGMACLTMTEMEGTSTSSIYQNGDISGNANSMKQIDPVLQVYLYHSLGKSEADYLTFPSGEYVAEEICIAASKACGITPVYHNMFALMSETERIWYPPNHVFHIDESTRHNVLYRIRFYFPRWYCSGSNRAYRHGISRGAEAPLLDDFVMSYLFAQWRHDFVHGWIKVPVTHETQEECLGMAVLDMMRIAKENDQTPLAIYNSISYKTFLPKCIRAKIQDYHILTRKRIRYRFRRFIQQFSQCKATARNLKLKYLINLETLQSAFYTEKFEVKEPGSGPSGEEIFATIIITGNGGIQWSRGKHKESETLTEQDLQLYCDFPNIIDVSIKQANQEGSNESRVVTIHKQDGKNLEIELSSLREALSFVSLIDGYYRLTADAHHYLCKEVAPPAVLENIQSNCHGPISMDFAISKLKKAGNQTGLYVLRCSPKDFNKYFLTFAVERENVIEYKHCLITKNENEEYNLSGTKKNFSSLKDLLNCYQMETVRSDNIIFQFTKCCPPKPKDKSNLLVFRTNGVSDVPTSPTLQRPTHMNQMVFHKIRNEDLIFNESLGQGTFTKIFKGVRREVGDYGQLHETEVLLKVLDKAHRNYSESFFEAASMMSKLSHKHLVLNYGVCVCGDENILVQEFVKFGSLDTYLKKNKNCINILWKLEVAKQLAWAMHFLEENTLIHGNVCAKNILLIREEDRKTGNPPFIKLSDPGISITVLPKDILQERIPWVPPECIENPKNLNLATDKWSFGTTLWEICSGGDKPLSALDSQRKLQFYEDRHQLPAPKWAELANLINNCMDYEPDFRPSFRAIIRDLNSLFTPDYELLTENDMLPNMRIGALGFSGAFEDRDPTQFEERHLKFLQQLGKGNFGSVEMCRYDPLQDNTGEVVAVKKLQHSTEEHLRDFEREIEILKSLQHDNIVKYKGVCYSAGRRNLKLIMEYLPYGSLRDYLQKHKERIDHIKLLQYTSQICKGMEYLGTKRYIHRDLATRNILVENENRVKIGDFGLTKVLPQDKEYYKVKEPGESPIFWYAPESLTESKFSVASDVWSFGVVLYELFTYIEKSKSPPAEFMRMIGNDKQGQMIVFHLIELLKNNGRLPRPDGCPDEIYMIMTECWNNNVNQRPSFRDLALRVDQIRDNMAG
Insulin receptor (Homo sapiens), sequence (P06213 28-758 limits assumed): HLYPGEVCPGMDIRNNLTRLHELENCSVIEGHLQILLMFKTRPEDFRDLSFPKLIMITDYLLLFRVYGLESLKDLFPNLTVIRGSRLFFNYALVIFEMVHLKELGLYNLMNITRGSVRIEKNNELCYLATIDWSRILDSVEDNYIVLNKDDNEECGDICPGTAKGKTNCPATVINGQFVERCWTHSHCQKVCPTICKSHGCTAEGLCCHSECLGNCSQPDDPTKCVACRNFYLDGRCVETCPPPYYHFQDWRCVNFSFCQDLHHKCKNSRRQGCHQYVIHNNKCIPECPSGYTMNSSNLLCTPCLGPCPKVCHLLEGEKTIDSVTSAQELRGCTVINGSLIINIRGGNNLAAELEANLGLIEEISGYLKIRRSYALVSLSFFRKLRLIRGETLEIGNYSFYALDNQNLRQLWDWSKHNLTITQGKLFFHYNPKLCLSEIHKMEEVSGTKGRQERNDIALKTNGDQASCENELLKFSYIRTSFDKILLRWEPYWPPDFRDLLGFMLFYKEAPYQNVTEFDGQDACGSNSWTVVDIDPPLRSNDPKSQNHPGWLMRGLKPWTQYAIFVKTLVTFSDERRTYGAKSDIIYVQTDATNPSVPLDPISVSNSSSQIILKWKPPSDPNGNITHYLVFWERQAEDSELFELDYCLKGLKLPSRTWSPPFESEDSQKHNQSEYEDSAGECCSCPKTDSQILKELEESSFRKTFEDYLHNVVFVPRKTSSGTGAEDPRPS
Insulin receptor (Homo sapiens), sequence (P06213 763-1382 limits assumed): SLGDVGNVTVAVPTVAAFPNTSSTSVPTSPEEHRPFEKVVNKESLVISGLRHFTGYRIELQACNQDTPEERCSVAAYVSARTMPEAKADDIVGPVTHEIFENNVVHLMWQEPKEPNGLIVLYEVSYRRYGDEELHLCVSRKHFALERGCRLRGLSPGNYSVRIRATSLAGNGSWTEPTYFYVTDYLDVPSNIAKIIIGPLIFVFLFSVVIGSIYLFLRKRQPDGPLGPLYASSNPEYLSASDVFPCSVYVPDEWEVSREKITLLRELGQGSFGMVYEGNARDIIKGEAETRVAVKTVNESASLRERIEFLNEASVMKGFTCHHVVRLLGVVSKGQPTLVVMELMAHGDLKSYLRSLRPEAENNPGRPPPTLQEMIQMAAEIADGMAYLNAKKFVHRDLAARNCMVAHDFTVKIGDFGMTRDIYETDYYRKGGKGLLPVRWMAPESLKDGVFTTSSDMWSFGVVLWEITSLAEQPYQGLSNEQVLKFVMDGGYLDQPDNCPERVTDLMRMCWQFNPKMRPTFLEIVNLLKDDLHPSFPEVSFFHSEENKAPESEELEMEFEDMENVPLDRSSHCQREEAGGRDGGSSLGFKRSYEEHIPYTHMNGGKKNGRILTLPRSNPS
Mitogen-activated protein kinase 10 (Homo sapiens), sequence (P53779 whole entry): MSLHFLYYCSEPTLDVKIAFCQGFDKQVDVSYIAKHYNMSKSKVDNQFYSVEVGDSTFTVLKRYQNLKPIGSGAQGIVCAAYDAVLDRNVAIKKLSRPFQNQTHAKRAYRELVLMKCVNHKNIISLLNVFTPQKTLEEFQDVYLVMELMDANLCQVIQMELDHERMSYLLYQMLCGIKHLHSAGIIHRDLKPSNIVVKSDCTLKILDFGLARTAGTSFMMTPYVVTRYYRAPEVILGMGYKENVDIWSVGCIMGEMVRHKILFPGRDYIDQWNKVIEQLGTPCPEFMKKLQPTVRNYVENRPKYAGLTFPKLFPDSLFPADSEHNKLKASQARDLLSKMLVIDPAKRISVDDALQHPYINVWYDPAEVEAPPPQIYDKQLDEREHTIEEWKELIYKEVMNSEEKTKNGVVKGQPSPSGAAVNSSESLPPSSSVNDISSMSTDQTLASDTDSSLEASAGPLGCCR
Interleukin-1 receptor-associated kinase 1 (Homo sapiens), sequence (P51617 whole entry, looked up): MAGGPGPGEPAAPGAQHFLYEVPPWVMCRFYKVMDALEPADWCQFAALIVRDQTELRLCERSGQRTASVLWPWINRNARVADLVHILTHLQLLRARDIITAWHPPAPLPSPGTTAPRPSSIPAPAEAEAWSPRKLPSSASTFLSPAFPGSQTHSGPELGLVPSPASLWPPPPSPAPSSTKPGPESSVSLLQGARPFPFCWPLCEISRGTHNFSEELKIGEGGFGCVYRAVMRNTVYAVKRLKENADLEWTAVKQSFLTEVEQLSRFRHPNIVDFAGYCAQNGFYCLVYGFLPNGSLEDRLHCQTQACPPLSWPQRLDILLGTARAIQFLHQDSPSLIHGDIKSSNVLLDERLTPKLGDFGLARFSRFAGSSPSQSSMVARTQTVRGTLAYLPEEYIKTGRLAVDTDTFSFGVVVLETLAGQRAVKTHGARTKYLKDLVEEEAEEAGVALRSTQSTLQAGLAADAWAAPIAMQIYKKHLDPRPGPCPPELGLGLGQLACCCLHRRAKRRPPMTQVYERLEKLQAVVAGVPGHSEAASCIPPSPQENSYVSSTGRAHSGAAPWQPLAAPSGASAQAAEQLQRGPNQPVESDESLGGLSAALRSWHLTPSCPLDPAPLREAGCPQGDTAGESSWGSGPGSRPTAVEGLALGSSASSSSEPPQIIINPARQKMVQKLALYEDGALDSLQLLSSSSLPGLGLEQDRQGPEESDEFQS

For `NC(=O)c1ccc2[nH]c(-c3ccc(Oc4ccc(Cl)cc4)cc3)nc2c1`, the residual activity in assay [1] was found to be 108%; in assay [2] it was 100%; in assay [3], 94%; in assay [4], 95%; in [5], 82%; in [6], 80%. The residual activity in assay [7] was determined as 79%; in assay [8], 107%; in assay [9], 101%; in assay [10], 102%; in assay [11], 86%; in assay [12], 97%. Moreover, the residual activity was 115% in assay [13]; 105% in assay [14]; 117% in assay [15]; 97% in [16]; 91% in assay [17]; 88% in [18]. Besides, the figures for the residual activity in assay [19] and in assay [20] were 93% and 98%, respectively.

`Cc1nc(-c2ccccc2)c(-c2ccncc2)o1`: the residual activity in assay [1] is 106%; in [2], 109%; in assay [3], 93%; in assay [4] it was 110%; in [5], 107%; in assay [6] it was 104%. In addition, the residual activity in assay [7] came out at 88%; in assay [8], 118%; in [9] it was 123%; in [10], 113%; in assay [11], 101%; in assay [12] it was 113%. For the same compound, the residual activity in assay [13] was determined as 115%; in [14], 97%; in assay [15], 114%; in assay [16], 107%; in assay [17] it was 94%; in assay [18], 88%. Besides, the residual activity was 57% in assay [19] and 63% in [20].

Regarding `O=[N+]([O-])c1ccc(-c2nc(-c3ccc(F)cc3)c(-c3ccncc3)[nH]2)cc1`, the residual activity was determined as 109% in [1]; 105% in assay [2]; 95% in assay [3]; 107% in [4]; 108% in [5]; 104% in assay [6]. In addition, the residual activity was 97% in [7]; 124% in [8]; 98% in assay [9]; 108% in [10]; 98% in [11]; 99% in assay [12]. For the same compound, the residual activity in assay [13] worked out at 101%; in assay [14], 118%; in assay [15], 108%; in assay [16], 102%; in [17], 98%; in assay [18] it was 68%. Also, the residual activity in assay [19] stood at 59%; in [20], 8%.

For `Cc1nc2cc3nc(-c4cccs4)cnc3cc2n1C`, the residual activity in assay [1] worked out at 101%; in assay [2] it was 106%; in assay [3], 95%; in assay [4], 110%; in assay [5], 90%; in assay [6], 111%. Also, the residual activity in assay [7] was 70%; in assay [8], 130%; in assay [9], 100%; in assay [10] it was 108%; in assay [11], 71%; in assay [12] it was 113%. Further, the residual activity in assay [13] is 106%; in [14], 105%; in assay [15], 106%; in assay [16] it was 114%; in assay [17], 100%; in [18], 106%. Further, the residual activity amounted to 106% in assay [19] and 119% in assay [20].

As for `COc1ccc(C(=O)Nc2sc3c(c2C(N)=O)CCCC3)cc1OC`, the residual activity worked out at 82% in assay [1]; 96% in assay [2]; 96% in assay [3]; 92% in assay [4]; 86% in assay [5]; 54% in assay [6]. The residual activity in assay [7] was determined as 52%; in assay [8], 116%; in [9], 90%; in [10], 101%; in assay [11] it was 96%; in assay [12], 80%. Further, the residual activity in assay [13] was 101%; in [14], 99%; in assay [15] it was 100%; in assay [16], 106%; in [17] it was 68%; in assay [18] it was 99%. Besides, the residual activity in [19] was 94%; in assay [20], 66%.

In the case of `Cn1nc2c3c(cccc31)C(=O)c1ccccc1-2`, the residual activity in assay [1] came out at 74%; in assay [2] it was 81%; in assay [3] it was 63%; in [4], 90%; in assay [5], 87%; in assay [6], 76%. In addition, the residual activity turned out to be 47% in assay [7]; 103% in assay [8]; 89% in assay [9]; 100% in [10]; 92% in assay [11]; 93% in assay [12]. The residual activity in assay [13] stood at 76%; in assay [14] it was 101%; in assay [15], 70%; in assay [16], 85%; in assay [17], 83%; in assay [18] it was 81%. Besides, the residual activity in [19] worked out at 83%; in assay [20], 52%.
